This is a sample that favours compounds with a hit; in the whole collection about 27% have one here.
CYP2C9 act – human CYP2C9 activators, primary screen, biochemical, luminescence. Cytochrome P450 2C9 (Homo sapiens), P11712. recombinant CYP2C9, luciferin-H conversion; active compounds read high; factor 1 = untreated enzyme, 0 = blocked. activation factor at 5 µM. hit rate 1.4% among 96,000. AID 1024, 2008;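 active = activation factor of 2 or more for CYP2C9 at a 5 µM dose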
Cav3 T inh – Cav3.2 calcium influx blockers – cell-based, Fluo-4 calcium fluorescence, FDSS, MLSMR library, primary screen. Voltage-dependent T-type calcium channel subunit alpha-1H (Homo sapiens), O95180. Cav3.2-expressing cells; active compounds read low. B-score at 10 µM. hit rate 4% among 100,000;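 active = single-dose well whose peak fluorescence ratio is a statistical outlier from its plate by either plate-standardised score or position-corrected B-score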
CYP2C19 inhib – blockers of cytochrome P450 2C19 activity – biochemical, luminescence, ADME assay, primary screen. inhibition, % at 5 µM. CYP2C19 Supersomes, luciferin-H EGE luminescence, 30 min. AID 778, 2007. hit rate 21% among 96,000. P33261;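 active = CYP2C19 inhibition above a set limit at 5 µM in the primary screen, cut at about 50% in these data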
Pyk2 oligo antag – antagonists of Pyk2 self-association, primary screen, Q293 cells, FERM NanoBiT luminescence, HTS; Protein-tyrosine kinase 2-beta (Homo sapiens), Q14289; z-score (the deposit names both 25 µM and 10 µM); active compounds read low; hit rate 0.83% among 99,000;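 active = Z-score of -3 or lower, scaled per plate to the spread of control and sample wells; inactive = z-score above -3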;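 also: negative z-score means lost luminescence so less FERM oligomerization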
CYP2C9 inh – blockers of cytochrome P450 2C9 activity – biochemical, luminescence, ADME assay, primary screen. inhibition, % at 5 µM. hit rate 20% among 96,000. CYP2C9 Supersomes, luciferin-H conversion;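 active = blocking of liver enzyme CYP2C9 beyond about 50% at 5 µM, limit read from the data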
CYP2C19 act – human CYP2C19 activators, primary screen, biochemical, luminescence. Cytochrome P450 2C19 (Homo sapiens), P33261. recombinant CYP2C19, luciferin-H EGE luminescence; active compounds read high; 0 = fully inhibited enzyme, 1 = untreated enzyme. activation factor at 5 µM. 96,000 tested, under 10 active. AID 1025, 2008;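 active = activation factor of at least 2 at 5 µM in the primary screen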
Each line names hits and unclear results; the compound was inactive in the other large screens.

CS(=O)(=O)N(CC(=O)Nc1cccc(Cl)c1)c1ccccc1Cl	CYP2C19 inhib 97, CYP2C9 inh 90
CCOC(=O)Cc1csc(NC(=O)COc2ccc(N(C)S(=O)(=O)c3cccs3)cc2)n1	Cav3 T inh -4.7, CYP2C19 inhib 96, CYP2C9 inh 95
CCOC(=O)N1CCC(n2c(SCC(=O)Nc3nccs3)nc3ccsc3c2=O)CC1	CYP2C9 inh 61
Cc1cc(C)c(C)c(S(=O)(=O)N2C(=S)NC(=O)C2C(C)C)c1C (centres undefined)	none
C=CCc1ccc(OCCOCCN(C)C)c(OC)c1	none
COc1ccc(NC(=O)Cc2ccccc2)cc1	none (no result: CYP2C9 act, CYP2C19 inhib, CYP2C9 inh, CYP2C19 act)
COc1cccc(NC(=O)C2CCCN(S(=O)(=O)c3cccc4cccnc34)C2)c1 (centres undefined)	none (no result: Pyk2 oligo antag)
CCOc1ccc(NC(=O)c2nn(C)cc2Br)cc1	CYP2C9 act 2.1
Cc1ccc(C(c2nnnn2CC2CCCO2)N2CCN(c3cccc(C)c3C)CC2)cc1 (centres undefined)	Pyk2 oligo antag -3.44, CYP2C9 inh 69.7 (no result: Cav3 T inh)
CCOc1cc(C(=O)OCc2ccc(C(=O)OC)o2)cc(Br)c1OC	none (no result: Pyk2 oligo antag)
Cc1ccnc2nc(C(=O)NCCc3ccc(F)cc3)nn12	none
CCCOC(=O)c1ccc(Oc2c(-c3ccc(OCC)cc3O)n[nH]c2C)cc1	CYP2C19 inhib 84, CYP2C9 inh 98
CCOc1ccccc1-n1c(SCC(N)=O)nc2ccccc2c1=O	CYP2C19 inhib 59.3
CCn1c(Cc2ccccc2)nnc1SCC(=O)Nc1ccc2c(c1)OCCO2	CYP2C19 inhib 68, CYP2C9 inh 58
CC(=O)c1cccc(S(=O)(=O)NCC(c2ccco2)N2CCCCC2)c1 (centres undefined)	CYP2C19 inhib 75
Cc1cc(C)nc(N(C#N)CN2C(=O)c3ccccc3S2(=O)=O)n1	none
CCCCC(=O)Nc1ccc(Cl)cn1	none
CC1CCCN(C(=O)C(C)Sc2nc(-c3ccccc3)cc(C(F)(F)F)n2)C1 (centres undefined)	CYP2C19 inhib 71.3, CYP2C9 inh 60.2
O=C(Nc1ccc2nn(-c3ccccc3)nc2c1)c1ccc2c(c1)OCCO2	CYP2C19 inhib 58.9, CYP2C9 inh 55.5
COC(=O)C1=C(C)N=C2SC(C)C(=O)N2C1c1ccc(C(=O)OC)cc1 (centres undefined)	Cav3 T inh -4.6, CYP2C19 inhib 78.3
CCOc1ccc2c(C)nc(NC3=NC(C)(C)C=C(C)N3)nc2c1	none (no result: CYP2C9 act, CYP2C19 inhib, CYP2C9 inh, CYP2C19 act)
CCOC(=O)N1CCN(C(=O)CN(C2CCCCC2)S(=O)(=O)c2ccc(Cl)cc2)CC1	none
CN(C)c1nc(SCc2ccccc2)nc(N2CCOCC2)n1	none
O=C1CCCC2=C1C1(CCCCC1)N=C(Nc1nc3ccccc3s1)N2	none
CC(=O)NCCOc1cccc2cccnc12	none
Cc1ccc(Cl)cc1N1CCN(C(=O)C2CCN(S(=O)(=O)c3cnc[nH]3)CC2)CC1	none
O=[N+]([O-])c1ccc(N2CCCCC2)c(Cl)c1N1CCCCC1	CYP2C9 inh 50
COc1ccc(NC(=O)CSc2nnc(Cn3cnc4ccccc43)n2C)cc1	none (no result: CYP2C9 act, CYP2C19 inhib, CYP2C9 inh, CYP2C19 act)
Cc1ccc(OCCNS(=O)(=O)c2cccs2)cc1	CYP2C19 inhib 100, CYP2C9 inh 85
CCCOc1ccc(Cn2cnc3ccccc32)cc1	CYP2C19 inhib 65, CYP2C9 inh 87
Cc1nn(C)cc1C1C2=C(CC(C)(C)CC2=O)OC2=C1C(=O)CC(C)(C)C2	none (no result: CYP2C9 act, CYP2C19 inhib, CYP2C9 inh, CYP2C19 act)
CC(=O)Nc1ccc(S(=O)(=O)N2CCC(NC(=O)c3ccco3)CC2)cc1	none
CNC(=O)Cn1nc(-c2ccc(C)c(S(=O)(=O)N(C)C)c2)c2ccccc2c1=O	none (no result: CYP2C9 act, CYP2C19 inhib, CYP2C9 inh, CYP2C19 act)
CCC(=O)N(Cc1cc2cc(OC)ccc2[nH]c1=O)c1ccc(C)cc1C	CYP2C9 inh 55
Cc1cc2c(cc1C)CSC(c1ccccc1O)SC2	none
COc1cc2c(cc1OC)CN(CC(=O)Nc1ccc3c(c1)OC(F)(F)O3)CC2	none (no result: Cav3 T inh)
COc1ccc2nc(NC(=S)N(C)C)sc2c1	CYP2C19 inhib 99, CYP2C9 inh 94
COc1ccc(-n2nnnc2SCC(=O)Nc2nnc(C)s2)cc1	CYP2C9 inh 54
COC(=O)C1=CNC=C(C(=O)OC)C1c1cccc(OC)c1	CYP2C19 inhib 86, CYP2C9 inh 79
CCCCCOc1ccc(C2C(C(C)=O)=C(C)Nc3ncnn32)cc1OC (centres undefined)	CYP2C9 inh 54 (no result: Cav3 T inh)
O=C(c1ccco1)N1CCN(S(=O)(=O)c2cccc3nsnc23)CC1	CYP2C19 inhib 74.9
COc1cccc(-c2nnc3n2N=C(c2cc(OC)ccc2OC)CS3)c1	CYP2C19 inhib 72.5, CYP2C9 inh 56.7
Cc1ccccc1NC(=O)c1cc(S(=O)(=O)c2ccccc2)ccc1Cl	none
CSCCC(NC(=O)c1ccccc1)C(=O)N/N=C(\C)c1ccccc1 (centres undefined)	none (no result: CYP2C9 act, Cav3 T inh, CYP2C19 inhib, CYP2C9 inh, CYP2C19 act)
CCCCn1c2c(c(=O)n(C)c1=O)C(CC(=O)OCC(=O)Nc1cccc(C(F)(F)F)c1)C(=O)N2 (centres undefined)	CYP2C9 inh 86
Nc1cc2nc3ccccc3oc-2cc1=O	none (no result: CYP2C9 act, CYP2C19 inhib, Pyk2 oligo antag, CYP2C9 inh, CYP2C19 act)
CC(C)NS(=O)(=O)c1ccc(NC(=O)C2CC3C=CC2C3)cc1 (centres undefined)	none
O=C(NC1CCCCC1)NC1CC2CCC(C1)N2Cc1nnnn1Cc1ccc2c(c1)OCO2 (centres undefined)	none (no result: Cav3 T inh)
O=C(NCc1ccc2c(c1)OCO2)C1CCN(S(=O)(=O)N2CCOCC2)CC1	none (no result: CYP2C9 act, Cav3 T inh, CYP2C19 inhib, CYP2C9 inh, CYP2C19 act)
COc1ccc(S(=O)(=O)N2CCN(C(=O)c3cccs3)CC2)cc1	CYP2C19 inhib 94 (no result: Cav3 T inh)
O=C(CNS(=O)(=O)c1cccc2nsnc12)NCc1ccc(Cl)cc1	CYP2C19 inhib 50, CYP2C9 inh 52 (no result: Cav3 T inh)
COc1ccccc1N(CC(=O)NC1CCCC1)C(=O)c1csnn1	CYP2C19 inhib 90.9
CCCC(c1nnnn1C(C)(C)CC)N1CCN(C2CCCC2)CC1 (centres undefined)	CYP2C19 inhib 59.8
C=CCNC(=S)N1CCN(CCN=CC2=C(O)CC(c3cccs3)CC2=O)CC1 (centres undefined)	none
CCCCOc1ccc(CNn2c(C)nc3ccccc3c2=O)cc1	CYP2C19 inhib 91.4, CYP2C9 inh 66.9
Cc1ccccc1N(Cc1nnc2n1CCCCC2)C(=O)Nc1ccccc1	none
